Sfp inh – qHTS Assay for Inhibitors of Bacillus subtilis Sfp phosphopantetheinyl transferase (PPTase); 4'-phosphopantetheinyl transferase ffp (Bacillus subtilis), Q9F4F7; Potency, µM, inactives show largest response in the series, negative = inhibition, hits mostly inhibitors; Biochemical Sfp PPTase activity, qHTS; hit rate 3.5% among 310,000;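 note: the enzyme is Sfp with the accession as filed and its product quenches rhodamine fluorescence; 0% = enzyme reaction without inhibitor and -100% = no enzyme wells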
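Reaction rates are the 30-min fluorescence difference (ex 525, em 598 nm) in wells containing 15 nM Sfp, 5 uM rhodamine-CoA and 12.5 uM BHQ-2-YbbR at pH 7.6 with 10 mM MgCl2.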
BAZ2B block – qHTS Assay for Inhibitors of BAZ2B; AlphaScreen BAZ2B-H3K14Ac peptide displacement; hit rate 4.4% among 360,000; Bromodomain adjacent to zinc finger domain protein 2B (Homo sapiens), Q9UIF8; Potency, µM (top dose mostly 114 µM), for the others: at the highest dose activity change, negative = inhibition, most hits filed as inhibitors; note: % is set by controls: 0 for no effect and ±100 for the full control effect; nearly all actives have a fitted effect of over 60% in size
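Complex of BAZ2B and biotin-H3K14Ac (50 nM apiece) forms over 30 min at RT, then faces library compounds up to 110 uM for another 30 min; AlphaScreen beads added, 20 min dark incubation, luminescence read.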
TDP1 inh – qHTS Assay for Inhibitors of Tyrosyl-DNA Phosphodiesterase (TDP1). recombinant TDP1, AlphaScreen DNA substrate cleavage. AID 485290, 2010. hit rate 0.28% among 350,000. Tyrosyl-DNA phosphodiesterase 1 (Homo sapiens), Q9NUW8. Potency, µM (doses to about 130 µM), for the others: at the top dose activity change, negative = inhibition, actives largely listed as inhibitors; note: % is set by controls: 0 for no effect and ±100 for the full control effect; nearly all actives have a fitted effect of over 40% in size
Target sequence (Q9NUW8 whole entry, looked up): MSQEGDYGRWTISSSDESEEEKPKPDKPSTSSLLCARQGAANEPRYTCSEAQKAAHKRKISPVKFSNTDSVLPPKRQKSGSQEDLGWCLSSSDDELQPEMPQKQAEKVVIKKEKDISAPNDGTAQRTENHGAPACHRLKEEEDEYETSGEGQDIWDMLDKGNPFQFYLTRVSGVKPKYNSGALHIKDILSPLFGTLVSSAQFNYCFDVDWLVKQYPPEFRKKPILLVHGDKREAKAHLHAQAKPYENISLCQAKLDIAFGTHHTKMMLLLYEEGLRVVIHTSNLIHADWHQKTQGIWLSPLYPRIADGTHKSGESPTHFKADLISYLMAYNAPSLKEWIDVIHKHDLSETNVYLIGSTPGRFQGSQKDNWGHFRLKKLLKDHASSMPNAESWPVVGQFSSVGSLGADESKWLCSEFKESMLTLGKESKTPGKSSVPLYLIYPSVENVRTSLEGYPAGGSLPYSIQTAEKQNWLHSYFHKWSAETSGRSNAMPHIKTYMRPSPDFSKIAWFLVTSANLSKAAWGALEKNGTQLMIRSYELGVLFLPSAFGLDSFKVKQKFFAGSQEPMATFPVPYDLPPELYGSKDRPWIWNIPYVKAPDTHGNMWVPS
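E. coli-derived human Tdp1, 1 nM final. Cpd preinc 15 min RT; substrate 15 nM final, 5 min RT; AS bead mix 10 ug/ml final, 10 min RT. Signal loss = tyrosine-FITC cleavage. No-enzyme wells = max signal.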
HP1b chromo inh – HTS for Inhibitors of HP1-beta Chromodomain Interactions with Methylated Histone Tails. AID 540317, 2011. Chromobox protein homolog 1 (Homo sapiens), P83916. AlphaScreen HP1-beta / biotin-H3K9me3 peptide binding. Potency, µM (doses to about 114 µM), for inactives: at the top dose activity change, negative = inhibition, usual class: inhibitors. hit rate 0.56% among 390,000; note: nearly all actives have a fitted effect of over 70% in size
Target sequence (P83916 whole entry, looked up): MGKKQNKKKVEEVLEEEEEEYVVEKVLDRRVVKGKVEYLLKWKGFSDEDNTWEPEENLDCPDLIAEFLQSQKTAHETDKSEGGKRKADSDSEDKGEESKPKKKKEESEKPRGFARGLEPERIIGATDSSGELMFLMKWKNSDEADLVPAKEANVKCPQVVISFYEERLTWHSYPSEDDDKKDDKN
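AlphaScreen: HP1-beta (50 nM) preformed 30 min with biotin-H3(1-18)K9me3 peptide (50 nM) in PBS pH 7.4, 0.01% Tween-20. Compound added for 30 min at RT, then streptavidin donor/nickel chelate acceptor beads (10 ug/mL) for 30 min.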
G9a inh – qHTS Assay for Inhibitors of Histone Lysine Methyltransferase G9a; Histone-lysine N-methyltransferase EHMT2 (Homo sapiens), Q96KQ7; G9a H3K9 monomethylation, AlphaScreen, 2 h; Potency, µM (series often up to 102 µM), for the others: top-dose activity, negative = inhibition, usual class: inhibitors; hit rate 8.8% among 350,000; note: % is set by controls: 0 for no effect and ±100 for the full control effect; nearly all actives have a fitted effect of over 75% in size
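Compounds were preincubated with 20 nM G9a for 15 min, after which biotinylated H3K9 peptide (500 nM) and SAM (20 uM) started a 2 h room-temperature reaction. Monomethylated product was quantified by antibody-based AlphaScreen chemiluminescence.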
JMJD2A Tudor inh – qHTS Assay for Inhibitors of JMJD2A-Tudor Domain; AlphaScreen JMJD2A-Tudor / H3K4me3 peptide binding; Potency, µM (titrated, usually from 114 µM), for the others: at the highest dose activity change, negative = inhibition, hits mostly inhibitors; hit rate 4.4% among 390,000; Lysine-specific demethylase 4A (Homo sapiens), O75164; note: % is set by controls: 0 for no effect and ±100 for the full control effect; nearly all actives have a fitted effect of over 50% in size
* = called active by the depositor; [ ] = another dose, or the depositor's remark. Rows were chosen to be rich in hits. Some 12% of all compounds tested hit in one or more screens of this group. Calls come from the whole dose curve; as a rule, active = well fitted curve in the direction sought with a large enough effect; inconclusive = small, poorly fitted or top-dose-only effect, or another doubt; inactive = no such curve, though single readings can be large; an effect the other way counts as inactive or inconclusive. Potency is the fitted concentration of half-maximal effect.

How did CCCCOC(=O)c1ccc(NC(=S)NC(=O)c2c(Br)c(C)nn2C)cc1 do in these assays?
Sfp inh: 4.47µM*; BAZ2B block: 20.3%; TDP1 inh: 7.7%; HP1b chromo inh: -12.9%; G9a inh: -3.9%[59 µM]; JMJD2A Tudor inh: -24.2%

How did Cc1ccc(NC(=O)C2CCN(c3ncnc4sc(C)c(C)c34)CC2)cc1S(=O)(=O)N(C)C do in these assays?
BAZ2B block: -0.9%; HP1b chromo inh: 6.6%; G9a inh: 14.1µM*; JMJD2A Tudor inh: -13.8%

Results for CC(C)Cn1[nH]c2c3c(ccc2c1=O)C(=O)c1ccccc1C3=O ?
Sfp inh: -2.5%; BAZ2B block: 10µM*; TDP1 inh: 8.0%; HP1b chromo inh: -22.4%; G9a inh: inconclusive; JMJD2A Tudor inh: -30.4%

How did Cc1ccccc1NC(=O)CC(NCc1cccnc1)C(=O)O (centres undefined) do in these assays?
BAZ2B block: -2.1%; HP1b chromo inh: 4.4%; G9a inh: inconclusive; JMJD2A Tudor inh: -10.4%

How did COc1ccc2c(=O)c3c(=O)n(Cc4ccco4)c(-c4cc(OC)c(OC)c(OC)c4)nc3oc2c1 do in these assays?
Sfp inh: inconclusive; BAZ2B block: -5.3%; TDP1 inh: 2.7%; HP1b chromo inh: 22.8%; G9a inh: inconclusive; JMJD2A Tudor inh: -19.8%

How did CCn1c(CNC(=O)c2ccco2)nnc1SCC(=O)c1ccc(OC)cc1 do in these assays?
Sfp inh: -7.5%; BAZ2B block: -12.8%; TDP1 inh: 3.7%; HP1b chromo inh: 29.5%; G9a inh: 3.5%[0.501 µM]; JMJD2A Tudor inh: -9.7%

What do the screens show for `CCN(C(=O)COC(=O)C1CCN(S(=O)(=O)c2cccs2)CC1)c1ccccc1`?
Sfp inh: 13.1%; BAZ2B block: -4.7%; TDP1 inh: 0.0%; HP1b chromo inh: 44.7%; G9a inh: -4.4%; JMJD2A Tudor inh: -9.3%

What do the screens show for `O=C(Nc1ccccc1)c1ccc(-c2ccccc2C(F)(F)F)o1`?
Sfp inh: -19.6%; BAZ2B block: 6.9%; TDP1 inh: -14.5%; HP1b chromo inh: 81.7%; G9a inh: 44.7µM*; JMJD2A Tudor inh: 12.7%

Results for COc1ccc(C(=O)N(Cc2ccccc2)Cc2cccs2)c(O)c1 ?
TDP1 inh: -5.8%; JMJD2A Tudor inh: -34.0%

Results for COc1cc(C(=O)NNC(=O)c2cc(S(=O)(=O)N(C)C)ccc2N2CCCC2)cc(OC)c1OC ?
BAZ2B block: 11.0%; TDP1 inh: 0.1%; HP1b chromo inh: 26.0%; G9a inh: 4.4%[59 µM]; JMJD2A Tudor inh: -11.7%

Results for O=C(OCC(=O)N1CCCC1)c1cc(F)c(F)cc1Cl ?
Sfp inh: 7.7%; BAZ2B block: -0.9%; TDP1 inh: -8.0%; HP1b chromo inh: 21.4%; G9a inh: 19.2%; JMJD2A Tudor inh: -10.3%

Results for Cc1occc1C(=O)NCCCCc1ccccc1 ?
Sfp inh: 17.8µM*; BAZ2B block: -30.9%; TDP1 inh: 3.9%; HP1b chromo inh: 37.2%; G9a inh: -20.3%[12.7 µM]; JMJD2A Tudor inh: -5.8%

What do the screens show for `CN(C(=O)c1ccncc1)c1nnc(-c2ccccn2)s1`?
Sfp inh: 7.8%; BAZ2B block: 56.2µM*; TDP1 inh: 0.0%; HP1b chromo inh: 16.3%; G9a inh: -4.0%[12.7 µM]; JMJD2A Tudor inh: -27.7%

How did CCOc1ccc(OCC)c(NC(=O)c2nnn(CC(=O)Nc3cc(C)cc(C)c3)c2N)c1 do in these assays?
Sfp inh: -13.9%; BAZ2B block: -35.9%; TDP1 inh: 0.0%; HP1b chromo inh: 22.8%; G9a inh: -3.3%; JMJD2A Tudor inh: -22.6%

What do the screens show for `O=C1CN(C(=O)c2ccc(F)cc2)c2ccccc2N1`?
Sfp inh: 15.2%; BAZ2B block: -14.7%; TDP1 inh: 2.9%; HP1b chromo inh: 45.6%; G9a inh: 99.4%; JMJD2A Tudor inh: 4.2%

How did CC(C)(C)Cc1nnc(NC(=O)c2ccc([N+](=O)[O-])cc2)s1 do in these assays?
Sfp inh: 4.3%; BAZ2B block: -0.8%; TDP1 inh: 2.6%; HP1b chromo inh: 31.9%; G9a inh: -5.2%; JMJD2A Tudor inh: -11.9%

Results for Cc1ccc2c(c1)nnn2C1CCN(S(=O)(=O)c2ccc(C(=O)N3C(C)CCCC3C)cc2)CC1 (centres undefined) ?
Sfp inh: -15.7%; BAZ2B block: inconclusive; TDP1 inh: 5.8%; HP1b chromo inh: 5.3%; G9a inh: 25.1µM*; JMJD2A Tudor inh: 50.1µM*

How did Cc1c(C(=O)NCc2ccc(F)cc2)oc2ccc(S(=O)(=O)N3CCCCC3)cc12 do in these assays?
BAZ2B block: 0.9%; TDP1 inh: 2.6%; HP1b chromo inh: 34.4%; G9a inh: -20.5%[59 µM]; JMJD2A Tudor inh: -19.9%

How did O=C(CSc1nnc(-c2ccncc2)o1)NCc1ccccc1 do in these assays?
Sfp inh: 11.2%; BAZ2B block: 5.8%; TDP1 inh: 3.4%; HP1b chromo inh: 28.8%[57 µM]; G9a inh: 2.7%[59 µM]; JMJD2A Tudor inh: -11.1%

How did O=C(O)c1ccc(COc2ccc3ccccc3c2/C=C2/NC(=O)N(Cc3ccc(F)cc3)C2=O)cc1 do in these assays?
Sfp inh: 70.8µM*; BAZ2B block: 28.2µM*; TDP1 inh: -8.1%; HP1b chromo inh: inconclusive; G9a inh: inconclusive; JMJD2A Tudor inh: 20µM*

Results for Cc1ccc(C(=O)/C=C/C(=O)O)cc1 ?
Sfp inh: 12.6µM*; BAZ2B block: 11.2%; TDP1 inh: 2.8%; HP1b chromo inh: 10.3%; G9a inh: 10µM*; JMJD2A Tudor inh: -13.8%

What do the screens show for `O=C(Nc1nccs1)[C@@H]1CCCN1S(=O)(=O)c1ccccc1F`?
BAZ2B block: 6.7%; TDP1 inh: 4.9%; HP1b chromo inh: 32.4%; G9a inh: 39.8µM*; JMJD2A Tudor inh: 0.7%

What do the screens show for `CCOc1ccccc1C(=O)NCC(=O)OCC(=O)c1c(N)n(C)c(=O)n(C)c1=O`?
TDP1 inh: -0.4%; HP1b chromo inh: 22.5%; JMJD2A Tudor inh: -11.0%

What do the screens show for `COc1ccc(N2CCN(S(=O)(=O)c3ccc(OC)c(C(=O)N4CCOCC4)c3)CC2)cc1`?
Sfp inh: -0.6%; BAZ2B block: -21.5%; TDP1 inh: 9.3%; HP1b chromo inh: 4.0%; G9a inh: 44.7µM*; JMJD2A Tudor inh: -10.2%

What do the screens show for `CCOc1ccc(/C=N/Nc2nc(=O)[nH]nc2C)cc1OC`?
Sfp inh: 25.1µM*; BAZ2B block: -2.0%; TDP1 inh: 2.7%; HP1b chromo inh: 28.9%; G9a inh: -34.5%; JMJD2A Tudor inh: inconclusive
